Test results: PubChem BioAssay (NCATS)
Results filed as inconclusive are left out. The source made the active and inactive calls. Unless noted, calls come from the whole dose curve; as a rule, active = well fitted curve in the direction sought with a large enough effect; inconclusive = small, poorly fitted or top-dose-only effect, or another doubt; inactive = no such curve, though single readings can be large; an effect the other way counts as inactive or inconclusive.

What was measured:
[1] = molecular target: Peptidyl-prolyl cis-trans isomerase NIMA-interacting 1 (Homo sapiens) (UniProt Q13526); test: qHTS Validation Assay to Find Inhibitors of Pin1 (AID 504536; active = well fitted inhibition curve with a large enough effect in the polarisation, with a control signal flat, not every such curve was filed as active; the % refers to the polarisation)
Sequence of Peptidyl-prolyl cis-trans isomerase NIMA-interacting 1 (Homo sapiens) (Q13526 whole entry, looked up): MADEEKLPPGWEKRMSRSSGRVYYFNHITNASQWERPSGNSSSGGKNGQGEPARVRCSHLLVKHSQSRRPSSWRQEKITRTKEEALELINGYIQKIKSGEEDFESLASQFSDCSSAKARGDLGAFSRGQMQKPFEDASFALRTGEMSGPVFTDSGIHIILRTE
How it was run: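 Fluorescence polarization competition: compounds (titration) displace HiFluor-488-labeled Pin1-1b peptide from Pin1 (0.3 uM final) in pH 7.5 HEPES buffer with DTT, 10 min at room temperature; %Activity normalized to no-enzyme wells, curves fitted.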

[2] = molecular target: Phosphoglycerate kinase, glycosomal (Trypanosoma brucei brucei) (UniProt P07378); test: qHTS Validation Assay to Find Inhibitors of Phosphoglycerate Kinase (AID 504547)
Sequence of Phosphoglycerate kinase, glycosomal (Trypanosoma brucei brucei) (P07378 whole entry, looked up): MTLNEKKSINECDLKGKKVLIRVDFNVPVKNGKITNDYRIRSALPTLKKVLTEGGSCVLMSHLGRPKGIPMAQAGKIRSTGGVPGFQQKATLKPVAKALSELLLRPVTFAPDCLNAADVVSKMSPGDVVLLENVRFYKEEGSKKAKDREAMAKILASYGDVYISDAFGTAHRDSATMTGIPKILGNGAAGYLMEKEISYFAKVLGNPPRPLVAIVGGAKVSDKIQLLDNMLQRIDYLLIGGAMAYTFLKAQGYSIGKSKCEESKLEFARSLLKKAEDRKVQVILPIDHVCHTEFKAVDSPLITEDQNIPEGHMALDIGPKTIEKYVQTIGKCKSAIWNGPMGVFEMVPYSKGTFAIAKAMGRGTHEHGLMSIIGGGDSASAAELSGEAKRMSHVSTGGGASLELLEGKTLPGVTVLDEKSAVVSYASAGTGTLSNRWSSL
How it was run: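 In TEA buffer (100mM, pH 7.6) containing 5mM MgCl2 and 0.01% Tween-20, the GAPDH-coupled PGK reaction proceeded for 60 minutes at room temperature before a single luminescence reading using Kinase-Glo Plus.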

[3] = molecular target: phosphoglycerate mutase (Leishmania major) (UniProt Q4Q090); test: qHTS Validation Assay to Find Inhibitors of Phosphoglycerate Mutase (AID 504548);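 note: end-point luminescence from Kinase-GloPlus after the PGAM reaction; series mostly up to about 58 µM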
Sequence of phosphoglycerate mutase (Leishmania major) (Q4Q090 1-553): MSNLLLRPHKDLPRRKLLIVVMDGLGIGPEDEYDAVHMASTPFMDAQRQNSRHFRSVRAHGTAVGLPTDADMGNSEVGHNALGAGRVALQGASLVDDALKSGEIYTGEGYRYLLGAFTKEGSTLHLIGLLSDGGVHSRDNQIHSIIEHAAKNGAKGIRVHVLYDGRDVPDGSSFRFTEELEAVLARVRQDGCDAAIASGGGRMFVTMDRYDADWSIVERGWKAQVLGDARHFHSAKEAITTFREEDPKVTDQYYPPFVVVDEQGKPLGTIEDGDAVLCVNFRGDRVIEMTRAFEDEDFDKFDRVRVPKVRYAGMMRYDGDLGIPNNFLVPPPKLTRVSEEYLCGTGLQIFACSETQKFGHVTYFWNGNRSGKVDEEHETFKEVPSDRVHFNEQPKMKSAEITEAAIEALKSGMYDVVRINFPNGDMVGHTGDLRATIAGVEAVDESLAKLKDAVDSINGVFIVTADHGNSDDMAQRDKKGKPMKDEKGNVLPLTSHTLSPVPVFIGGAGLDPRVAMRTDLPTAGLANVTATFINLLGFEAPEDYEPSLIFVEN
How it was run: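 Inhibition of L. major PGAM was assessed by Kinase-GloPlus luminescence following a 45-minute room-temperature reaction with enzyme at 1.25nM final.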

[4] = qHTS for Inhibitors of ATXN expression: Validation of Cytotoxic Assay (AID 588349)
How it was run: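 Cytotoxicity counter-screen: HEK293 cells exposed to compound titrations, 72 hr, 37 degrees C. Read-out is intracellular ATP (CellTiter Glo luminescence) as a viability measure.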

[5] = qHTS for Inhibitors of ATXN expression: Validation (AID 588378); note: series mostly up to about 57 µM; nearly all actives have a fitted effect of over 75% in size
How it was run: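 Luciferase luminescence (Bright-Glo) from an ATXN2-FFLuc HEK293 line after 24 h compound exposure at 37 °C, preceded by a CellTiter-Fluor fluorescence viability read. Serial dilutions of a reference ATXN2 inhibitor and a luciferase inhibitor served as controls.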

[6] = molecular target: Glutaminase kidney isoform, mitochondrial (Homo sapiens) (UniProt O94925); test: qHTS for Inhibitors of Glutaminase (GLS): LOPAC Validation (AID 624146);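 note: glutamate product detected by oxidase and peroxidase coupled Amplex red fluorescence gain; series mostly up to about 46 µM; nearly all actives have a fitted effect of over 60% in size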
Sequence of Glutaminase kidney isoform, mitochondrial (Homo sapiens) (O94925 whole entry, looked up, canonical isoform): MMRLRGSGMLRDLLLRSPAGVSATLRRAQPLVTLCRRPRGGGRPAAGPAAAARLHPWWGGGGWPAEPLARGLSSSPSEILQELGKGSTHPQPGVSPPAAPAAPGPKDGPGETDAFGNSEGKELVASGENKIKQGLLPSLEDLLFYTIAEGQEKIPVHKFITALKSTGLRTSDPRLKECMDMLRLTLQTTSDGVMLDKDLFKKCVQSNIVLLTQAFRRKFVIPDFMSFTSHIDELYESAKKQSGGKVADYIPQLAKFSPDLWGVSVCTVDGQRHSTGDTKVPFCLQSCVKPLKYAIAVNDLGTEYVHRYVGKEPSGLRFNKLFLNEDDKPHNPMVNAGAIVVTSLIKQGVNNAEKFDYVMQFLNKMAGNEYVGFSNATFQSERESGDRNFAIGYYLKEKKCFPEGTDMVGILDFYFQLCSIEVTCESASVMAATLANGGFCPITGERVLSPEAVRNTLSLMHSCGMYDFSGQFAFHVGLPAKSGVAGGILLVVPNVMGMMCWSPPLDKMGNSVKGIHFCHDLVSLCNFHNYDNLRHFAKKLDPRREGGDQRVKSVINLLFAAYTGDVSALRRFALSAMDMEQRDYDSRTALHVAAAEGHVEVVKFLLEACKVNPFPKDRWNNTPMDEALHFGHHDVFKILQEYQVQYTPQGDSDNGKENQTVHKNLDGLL
How it was run: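 Read-out is an Amplex red fluorescence increase coupled through glutamate oxidase and HRP, measured before and after 30 min room-temperature incubation. hKGA is in 45 mM KH2PO4 (pH 8.2) with 0.02% Tween-20; glutamine added as 1mM solution.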

[7] = qHTS of Trypanosoma Brucei Inhibitors: LOPAC Validation (AID 624147)
How it was run: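 Luminescent Kinase-Glo Plus end-point after 45 min room-temperature reaction of T. brucei pyruvate kinase started with 130 uM ADP (final). Buffer TEA 50 mM pH 7.2 with KCl, MgCl2, BSA, Tween-20; titration-based qHTS with fitted concentration-effect curves.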

[8] = molecular target: Glucagon-like peptide 1 receptor (Homo sapiens) (UniProt P43220); test: qHTS of GLP-1 Receptor Agonists: LOPAC Validation (AID 624148);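 note: higher luminescence signal means agonism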
Sequence of Glucagon-like peptide 1 receptor (Homo sapiens) (P43220 whole entry, looked up): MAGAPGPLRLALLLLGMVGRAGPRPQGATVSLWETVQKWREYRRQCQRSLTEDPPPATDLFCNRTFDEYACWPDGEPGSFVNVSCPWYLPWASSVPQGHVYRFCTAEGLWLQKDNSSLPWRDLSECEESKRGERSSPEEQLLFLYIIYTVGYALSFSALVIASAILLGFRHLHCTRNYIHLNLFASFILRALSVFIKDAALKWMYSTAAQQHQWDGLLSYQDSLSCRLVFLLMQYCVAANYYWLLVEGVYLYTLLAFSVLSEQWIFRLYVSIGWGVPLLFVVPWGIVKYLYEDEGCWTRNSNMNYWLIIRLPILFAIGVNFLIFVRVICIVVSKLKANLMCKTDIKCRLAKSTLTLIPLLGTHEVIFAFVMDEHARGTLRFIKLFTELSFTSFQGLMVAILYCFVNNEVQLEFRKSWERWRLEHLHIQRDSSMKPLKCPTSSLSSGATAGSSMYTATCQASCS
How it was run: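 HEK293 cells stably co-expressing a cAMP-responsive luciferase reporter and a hypersensitive GLP-1R were plated 12 h at 37 °C and exposed to compounds for 4-6 hr at 37 °C, 5% CO2. Luminescence was read 12 min after adding detection reagent.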

[9] = qHTS of Nrf2 Activators: LOPAC Validation (AID 624149)
How it was run: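 AREc32_Fluc cells, 1000/well, OPTI-MEM + 5% FBS, o/n 37 deg C 5% CO2; compound pin-transfer, 24 hr 37 deg C; Steady-Glo 30 min RT, luminescence read.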

[10] = HTS Assay for Allosteric Antagonists of the Human D2 Dopamine Receptor: Hit Validation in HTRF (AID 624455)
How it was run: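 HTRF read-out; cells stably expressing D1 receptor; hits scored for inhibition of D1-mediated response. Primary screen: calcium flux, force-coupled inducible Hek293 Trex D2 line, antagonism vs EC80 dopamine.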

[11] = molecular target: Arylsulfatase A (Homo sapiens) (UniProt P15289); test: qHTS screen for enhancers of Arylsulfatase A (ASA1): LOPAC Validation Assay (AID 720538)
How it was run: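 Enhancer assay in patient-derived MLD fibroblasts carrying ASA-I179S: 48 h compound exposure at 37 C, then 14 h room-temperature pNCS turnover (0.5 mM final) in lysis buffer. Read by fluorescence at 525/598 nm after NaOH stop.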

[12] = qHTS for Activators of Parkin Expression: LOPAC Validation Assay (NLuc Reporter) (AID 720572)
How it was run: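 Cells harboring the Parkin-promoter coincidence reporter were treated for 24 h at seven concentrations. NLuc output was measured sequentially after the FLuc channel and scaled between DMSO and positive control values.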

[13] = qHTS for Activators of Parkin Expression: LOPAC Validation Assay (FLuc Reporter) (AID 720573)
How it was run: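 FLuc signal from Parkin-promoter coincidence reporter neuronal cells, normalized to DMSO and positive control (100%). Cells (1,500/well) pre-incubated 24 h, then exposed to LOPAC compounds in 7-point dose response for 24 h at 37 C, 5% CO2.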

[14] = molecular target: T1, Hexokinase-4 (Homo sapiens) + Glucokinase regulatory protein (Homo sapiens) (UniProt P35557+Q14397); test: qHTS assay for inhibitors of recombinant human GCK-GKRP interaction: Diaphorase-coupled assay (AID 743205)
T1 sequence (P35557 whole entry, looked up): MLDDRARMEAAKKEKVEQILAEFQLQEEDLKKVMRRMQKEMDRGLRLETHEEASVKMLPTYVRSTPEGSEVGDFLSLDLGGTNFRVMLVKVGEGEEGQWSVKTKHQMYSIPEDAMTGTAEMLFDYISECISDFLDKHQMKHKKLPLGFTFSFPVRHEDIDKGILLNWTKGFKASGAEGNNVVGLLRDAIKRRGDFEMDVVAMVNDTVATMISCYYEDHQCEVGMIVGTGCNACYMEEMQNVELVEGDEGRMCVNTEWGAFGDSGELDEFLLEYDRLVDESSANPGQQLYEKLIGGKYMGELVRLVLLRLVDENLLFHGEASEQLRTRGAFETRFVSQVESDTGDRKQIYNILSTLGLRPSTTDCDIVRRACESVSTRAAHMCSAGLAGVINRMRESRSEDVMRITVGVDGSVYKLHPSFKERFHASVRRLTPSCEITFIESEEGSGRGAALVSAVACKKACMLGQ
T1 sequence (Q14397 whole entry, looked up): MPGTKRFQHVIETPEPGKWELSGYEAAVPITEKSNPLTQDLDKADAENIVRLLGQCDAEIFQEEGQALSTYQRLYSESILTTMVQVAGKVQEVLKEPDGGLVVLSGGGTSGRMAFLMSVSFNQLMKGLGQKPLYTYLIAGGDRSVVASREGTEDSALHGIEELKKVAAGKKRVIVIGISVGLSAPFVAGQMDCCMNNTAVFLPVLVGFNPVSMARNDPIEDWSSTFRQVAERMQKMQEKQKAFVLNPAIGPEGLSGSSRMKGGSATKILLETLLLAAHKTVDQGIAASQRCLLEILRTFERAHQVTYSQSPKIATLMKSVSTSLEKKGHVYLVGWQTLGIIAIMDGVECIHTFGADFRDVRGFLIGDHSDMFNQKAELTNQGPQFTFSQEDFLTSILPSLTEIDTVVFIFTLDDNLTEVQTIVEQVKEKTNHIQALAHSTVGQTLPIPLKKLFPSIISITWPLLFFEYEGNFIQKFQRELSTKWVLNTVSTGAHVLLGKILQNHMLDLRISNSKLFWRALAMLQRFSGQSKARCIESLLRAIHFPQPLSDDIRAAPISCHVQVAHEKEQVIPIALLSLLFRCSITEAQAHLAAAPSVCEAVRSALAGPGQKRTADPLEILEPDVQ
How it was run: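 A kinetic fluorescence read (Ex 525/Em 590 nm, every minute for 30 minutes) tracked resorufin from a G6PDH-diaphorase coupled GCK reaction. It contained 10 nM GST-GCK, 10 nM FLAG-GKRP, 5 mM glucose, 0.4 mM ATP in Hepes pH 7.6. Normalized to with/without-enzyme DMSO controls.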

[15] = molecular target: T1, Hexokinase-4 (Homo sapiens) + Glucokinase regulatory protein (Homo sapiens); test: qHTS assay for inhibitors of recombinant human GCK-GKRP interaction: ADP-Glo assay (AID 743206)
How it was run: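 Pin-transferred compounds meet a 15 nM GST-GCK/15 nM FLAG-GKRP/2 uM S6P mix (dispense concentrations). ATP is then added to 0.4 mM final with 5 mM glucose, and the reaction runs 60 min at room temperature. ADP is quantified luminescently.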

[16] = molecular target: T1, Hexokinase-4 (Homo sapiens) + Glucokinase regulatory protein (Homo sapiens); test: qHTS assay for inhibitors of recombinant human GCK-GKRP interaction: HTRF assay (AID 743207)
How it was run: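 After 60 min equilibration at room temperature with anti-FLAG XL665 and anti-GST antibodies, FRET ratio (665/615 nm, excitation 320 nm) was read. Proteins: GST-GCK and FLAG-GKRP, each 5 nM, plus 2 uM S6P, pH 7.1 buffer; GCK-free wells define minimum signal.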

[17] = Natriuretic polypeptide receptor (hNpr1) antagonism - Pilot counterscreen GloSensor control cell line (AID 1347045; calls by dose curve; note: series mostly up to about 38 µM)
How it was run: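 HEK293 cGMP-sensor cells; 2% GloSensor reagent 2 h RT; LOPAC compounds in 1:5 titrations 30-50 min; 50 uM SNP 20 min; luminescence pre-read and post-read.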

[18] = molecular target: Atrial natriuretic peptide receptor 1 (Homo sapiens) (UniProt P16066); test: Natriuretic polypeptide receptor (hNpr1) antagonism - Pilot screen (AID 1347049; calls by dose curve;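 note: HEK293 cells with hNpr1 and GloSensor cGMP luciferase stimulated by 0.1 nM hNppA; agonist-evoked cGMP luminescence read 20 min after hNppA addition; series mostly up to about 58 µM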)
How it was run: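 Cells expressing receptor plus cGMP biosensor are seeded and incubated overnight at 37C, then loaded with GloSensor reagent (2% final) at room temperature for 2 h. Library compounds go on for 30 min. A pre-read precedes agonist (hNppA, 0.1 nM final) and a 20-min readout.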

[19] = molecular target: Atrial natriuretic peptide receptor 2 (Homo sapiens) (UniProt P20594); test: Natriuretic polypeptide receptor (hNpr2) antagonism - Pilot subtype selectivity assay (AID 1347050; calls by dose curve)
How it was run: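 Read-out: GloSensor luminescence (CCD imager), baseline vs post-stimulation. HEK293 cells expressing hNpr2; compounds pre-incubated 30-50 min at ambient temperature; hNppC 1 nM final, 20 min.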

[20] = molecular target: T2, Tyrosine-protein phosphatase non-receptor type substrate 1 (Homo sapiens) + Leukocyte surface antigen CD47 (Homo sapiens) (UniProt P78324+Q08722); test: CD47-SIRPalpha protein protein interaction - LANCE assay qHTS validation (AID 1347057; active = well fitted curve in the direction sought with a large enough effect in the signal ratio, with a control signal flat, not every such curve was filed as active; the % refers to the signal ratio; note: series mostly up to about 38 µM)
T2 sequence (P78324 whole entry, looked up, the tested form may be a part): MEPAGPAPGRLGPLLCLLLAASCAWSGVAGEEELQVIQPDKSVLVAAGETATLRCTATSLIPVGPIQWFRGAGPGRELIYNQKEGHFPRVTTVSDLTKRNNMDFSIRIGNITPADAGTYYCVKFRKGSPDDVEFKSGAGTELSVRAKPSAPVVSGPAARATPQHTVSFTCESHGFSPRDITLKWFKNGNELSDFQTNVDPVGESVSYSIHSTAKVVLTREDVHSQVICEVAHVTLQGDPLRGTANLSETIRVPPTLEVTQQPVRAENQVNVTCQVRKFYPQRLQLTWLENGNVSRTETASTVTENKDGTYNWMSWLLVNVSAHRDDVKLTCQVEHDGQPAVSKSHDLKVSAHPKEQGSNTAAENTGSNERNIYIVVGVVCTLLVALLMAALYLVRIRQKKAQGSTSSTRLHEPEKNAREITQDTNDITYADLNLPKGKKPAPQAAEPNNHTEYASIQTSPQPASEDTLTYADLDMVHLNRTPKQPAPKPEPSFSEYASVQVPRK
T2 sequence (Q08722 whole entry, looked up, the tested form may be a part): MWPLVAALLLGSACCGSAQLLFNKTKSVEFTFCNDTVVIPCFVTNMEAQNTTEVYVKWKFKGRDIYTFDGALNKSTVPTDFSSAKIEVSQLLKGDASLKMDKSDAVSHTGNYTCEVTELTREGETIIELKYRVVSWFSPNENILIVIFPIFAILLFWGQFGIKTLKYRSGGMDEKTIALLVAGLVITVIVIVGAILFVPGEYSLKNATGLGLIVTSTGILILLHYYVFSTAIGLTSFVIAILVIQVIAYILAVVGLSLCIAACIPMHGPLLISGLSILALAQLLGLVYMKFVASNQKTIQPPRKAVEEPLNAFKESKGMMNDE
How it was run: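 Inhibition of soluble CD47/SIRPalpha ectodomain association by titrated compounds, measured as 665/615 nm time-resolved FRET ratio after sequential 30 min room-temperature incubations.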

[21] = molecular target: T2, Tyrosine-protein phosphatase non-receptor type substrate 1 (Homo sapiens) + Leukocyte surface antigen CD47 (Homo sapiens); test: CD47-SIRPalpha protein protein interaction - HTRF assay qHTS validation (AID 1347058; active = well fitted curve in the direction sought with a large enough effect in the signal ratio, not every such curve was filed as active; the % refers to the signal ratio; note: series mostly up to about 38 µM)
How it was run: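 Soluble extracellular domains (6His-CD47, Avi-tag-biotinylated SIRPalpha) in PBS pH 7.4 with 0.05% IGEPAL CA-630. Compounds were preincubated 30 min at RT with CD47 and anti-His-Eu, then SIRPalpha and SAV-XL665 were added. TR-FRET 665/615 ratio.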

[22] = molecular target: T2, Tyrosine-protein phosphatase non-receptor type substrate 1 (Homo sapiens) + Leukocyte surface antigen CD47 (Homo sapiens); test: CD47-SIRPalpha protein protein interaction - Alpha assay qHTS validation (AID 1347059);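 note: bead proximity luminescence from CD47 binding SIRPalpha after compound preincubation with SIRPalpha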
How it was run: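 In PBS (pH 7.4) with 0.05% IGEPAL CA-630, compound is preincubated with biotin-Avi-SIRPalpha ectodomain before His-CD47 ectodomain and affinity beads are added. Light-protected room-temperature incubations; AlphaScreen readout.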

[23] = molecular target: Parathyroid hormone/parathyroid hormone-related peptide receptor (Homo sapiens) (UniProt Q03431); test: qHTS for PTHR1 Agonists: Optimization Screen against the NCGC LOPAC library (AID 1347079);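 note: GloSensor cAMP luminescence in HEK-293 GP2 cells expressing human PTHR1 with IBMX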
How it was run: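 Signal increase flags agonism. GP2 cells, derived from HEK-293, express human PTHR1 and a GloSensor cAMP construct.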

[24] = test system: Zika virus NS2B-NS3 protease (unlinked); test: Optimization of GU AMC qHTS for Zika virus inhibitors: Unlinked NS2B-NS3 protease assay (AID 1347151); note: series mostly up to about 52 µM; nearly all actives have a fitted effect of over 80% in size
How it was run: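 Fluorescence gain (340/450 nm) over 15 min at room temperature, ~20% conversion, gave percent inhibition fitted to a 4-parameter Hill equation; enzyme was unlinked NS2B-NS3 (25 nM final), pH 8.0 Tris buffer.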

[25] = molecular target: Lysine-specific demethylase 5B (Homo sapiens) (UniProt Q9UGL1); test: Optimization screen for KDM5B Histone Demethylases FDH coupled qHTS against the LOPAC library (AID 1347166)
How it was run: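 KDM5BDeltaAP (200nM final) in 50mM HEPES pH 7.5, 0.01% Tween-20 was preincubated with compound for 10 min at room temperature. A substrate mix of 12.5uM H3K4Me3, 25uM a-ketoglutarate, ascorbate, Fe2+, NAD+ and formaldehyde dehydrogenase was then added. NADH fluorescence (340/450 nm) was read initially and after 30 min.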

[26] = qHTS to identify inhibitors of the type 1 interferon - major histocompatibility complex class I in skeletal muscle: primary screen against the NCATS LOPAC collection (AID 1347405);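 note: human myoblasts with HiBiT tag on endogenous HLA-B stimulated by IFN-beta; lytic HiBiT luminescence reporting HLA-B protein level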
How it was run: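 HLA-B HiBiT myoblasts, IFN-b 4 ng/ml, dexamethasone-free medium; compounds 7-pt 1:4.3 titration, top 46 uM final; 24 h at 37 C; Nano-Glo HiBiT lytic reagent, 10 min RT, luminescence.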

[27] = Validation qHTS assay for inhibitors of Activation Induced Cytidine Deaminase (AID): UDG Counterscreen signal (AID 1347427)
How it was run: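 Fluorescence at 560 nm excitation, 665 nm emission reports UDG signal after 250 mM NaOH (2x) addition and 30 min. Enzymes (AID 1 uM, UDG 2 U/mL, at 4/3x) preincubated 10 min with compound, then 4 h with 4x 250 nM DJC20/DJC23 substrate at room temperature.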

[28] = molecular target: Single-stranded DNA cytosine deaminase (Homo sapiens) (UniProt Q9GZX7); test: Validation qHTS assay for inhibitors of Activation Induced Cytidine Deaminase (AID): AID signal (AID 1347429)
How it was run: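 AID+UDG coupled FRET deamination; cpds up to 114 uM final; DJC20/DJC23 substrate, 4 hr RT; NaOH stop, 30 min RT; read Ex 540/Em 590.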

[29] = molecular target: Calcium and integrin-binding protein 1 (Homo sapiens) (UniProt Q99828); test: Validation qHTS for Identification of Calcium Integrin Binding protein 1 (CIB1) Competitor (AID 1508618)
Sequence of Calcium and integrin-binding protein 1 (Homo sapiens) (Q99828 whole entry, looked up): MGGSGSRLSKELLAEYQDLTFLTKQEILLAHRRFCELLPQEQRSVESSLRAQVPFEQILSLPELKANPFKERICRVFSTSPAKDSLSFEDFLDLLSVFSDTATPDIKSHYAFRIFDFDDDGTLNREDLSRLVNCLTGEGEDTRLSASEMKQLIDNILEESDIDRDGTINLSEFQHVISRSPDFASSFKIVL
How it was run: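 In this qHTS validation, the LOPAC set (up to 114 uM) was tested for blocking CIB1 binding to a fluorescein-tagged alphaIIb peptide, with FP detection at 480/540 nm.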

[30] = molecular target: Papain (Carica papaya) (UniProt P00784); test: Primary qHTS assay for inhibitors of the protease papain (AID 1645873);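 note: papain turnover of Z-FR-AMC read as the AMC fluorescence gain over 10 min; series mostly up to about 50 µM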
[31] = molecular target: Metallo-beta-lactamase type 2 (Klebsiella pneumoniae) (UniProt C7C422); test: qHTS to identify inhibitors of the New Delhi Metallo-beta-lactamase (NDM): assay validation screen against the NCATS LOPAC Collection (AID 1794843);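 note: nitrocefin turnover by NDM-1 measured as 485 nm absorbance at plateau; series mostly up to about 38 µM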
Sequence of Metallo-beta-lactamase type 2 (Klebsiella pneumoniae) (C7C422 whole entry, looked up): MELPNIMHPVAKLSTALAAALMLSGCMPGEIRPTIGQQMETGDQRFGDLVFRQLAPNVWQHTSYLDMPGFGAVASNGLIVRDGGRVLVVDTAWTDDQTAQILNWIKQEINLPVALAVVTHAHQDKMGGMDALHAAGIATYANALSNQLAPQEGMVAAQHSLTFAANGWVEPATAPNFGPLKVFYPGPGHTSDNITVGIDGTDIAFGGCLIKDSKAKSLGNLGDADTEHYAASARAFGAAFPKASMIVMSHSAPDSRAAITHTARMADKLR
How it was run: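 Nitrocefin hydrolysis (50 uM substrate stock) by NDM-1, 2 nM final, was followed by 485 nm absorbance after compound preincubation; buffer was 50 mM HEPES pH 7.0, 1 uM ZnSO4, 0.01% Tween20.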

[32] = molecular target: Glutathione peroxidase 1 (Homo sapiens) (UniProt P07203); test: Primary qHTS Assay for Inhibitors of Recombinant Selenoprotein Glutathione Peroxidase 1 (GPX1) (AID 1845191); note: nearly all actives have a fitted effect of over 65% in size
How it was run: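 GPX1 10 nM, GR 100 nM, GSH 1 mM, NADPH 0.5 mM, CHP 0.5 mM (final). 30-min cpd preincubation, RT. Ex340/Em450 read t=0, t=15 min.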

[33] = molecular target: Phospholipid hydroperoxide glutathione peroxidase GPX4 (Homo sapiens) (UniProt P36969); test: Primary qHTS Assay for Inhibitors of Recombinant Selenoprotein Glutathione Peroxidase 4 (GPX4) (AID 1845192); conditions: outcome: dose series up to 50 µM unless noted; note: nearly all actives have a fitted effect of over 65% in size
Sequence of Phospholipid hydroperoxide glutathione peroxidase GPX4 (Homo sapiens) (P36969 whole entry, looked up): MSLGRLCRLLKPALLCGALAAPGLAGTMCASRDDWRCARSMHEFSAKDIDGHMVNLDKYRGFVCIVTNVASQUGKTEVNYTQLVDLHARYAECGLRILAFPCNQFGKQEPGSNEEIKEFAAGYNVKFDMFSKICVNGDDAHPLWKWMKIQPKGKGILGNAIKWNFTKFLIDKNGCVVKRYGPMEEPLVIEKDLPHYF
How it was run: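 qHTS, GR-coupled: GPX4 200 nM + cpd 30 min RT → GSH 1 mM, NADPH 0.5 mM, GR 100 nM → CHP 0.5 mM start; fluor 340/450 at t0 and t15 min; no-enzyme wells as control.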

Measured: Potency

CC[N+](CC)(CC)CC
inactive: all assays above
